Entries with a potency or affinity are not part of this list. Active and inactive are the calls of the source.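 How the source made its calls: active means in all runs, an absorbance decrease of 25% or more of the average positive control decrease; inconclusive means runs conflict, with both active and inactive results; inactive means all runs inactive, opposite-direction effects included.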
Target: Protein disulfide-isomerase A6 (Homo sapiens) (UniProt Q15084)
Experiment: inhibitors of ERp5-mediated insulin aggregation, dose response, biochemical, turbidity, absorbance 650 nm, cherry-picked samples (AID 720566);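 further: negative values mean less insulin aggregation so ERp5 inhibition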
Conditions: Recombinant ERp5 insulin aggregation; series mostly up to 35 µM

Chain of Protein disulfide-isomerase A6 (Homo sapiens) (Q15084 whole entry, looked up): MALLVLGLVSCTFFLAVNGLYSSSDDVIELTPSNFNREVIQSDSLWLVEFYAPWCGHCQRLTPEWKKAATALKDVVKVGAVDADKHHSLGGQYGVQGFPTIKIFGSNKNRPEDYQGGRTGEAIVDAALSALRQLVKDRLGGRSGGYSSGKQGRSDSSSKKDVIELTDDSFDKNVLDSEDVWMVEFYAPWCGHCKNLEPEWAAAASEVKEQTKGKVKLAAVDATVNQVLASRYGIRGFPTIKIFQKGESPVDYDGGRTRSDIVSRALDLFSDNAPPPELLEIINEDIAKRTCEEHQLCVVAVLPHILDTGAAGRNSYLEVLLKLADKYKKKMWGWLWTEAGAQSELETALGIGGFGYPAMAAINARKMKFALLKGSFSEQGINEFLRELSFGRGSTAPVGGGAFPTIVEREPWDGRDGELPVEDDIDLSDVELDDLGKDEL

outcome, inactive:
C[C@H]1CN([C@@H](C)CO)C(=O)Cc2cc(NC(=O)Nc3cccc4ccccc34)ccc2O[C@H]1CN(C)Cc1ccc(C(F)(F)F)cc1, Cc1cccc(Oc2ccc(NS(=O)(=O)c3ccc(C)c(C(=O)O)c3)cc2)c1, Cc1noc(C)c1NC(=O)Nc1cccc2c1O[C@H](CN(C)S(=O)(=O)c1ccc(Cl)cc1)[C@@H](C)CN([C@H](C)CO)C2=O, CCN(CC)S(=O)(=O)c1cc(NC(=O)c2ccc(-n3cncn3)c([N+](=O)[O-])c2)ccc1C, Cc1ccc(NC(=O)COc2ccccc2)c(NC(=O)c2ccco2)c1, O=C(NNC(=O)c1ccc2ccccc2c1)Nc1ccc(F)cc1, C[C@H](CO)N1C[C@H](C)[C@H](CN(C)S(=O)(=O)c2cn(C)cn2)Oc2ncc(C#Cc3ccccc3)cc2C1=O, COc1ccc(NC(=O)N(C)C[C@H]2Oc3ccc(NS(=O)(=O)c4ccccc4)cc3C(=O)N([C@@H](C)CO)C[C@@H]2C)cc1, CN1CCN(C(=O)C[C@@H]2C[C@@H]3c4cc(NC(=O)C5CCOCC5)ccc4O[C@@H]3[C@H](CO)O2)CC1, C/C=C/c1ccc2c(c1)O[C@@H](CN(C)S(C)(=O)=O)[C@H](C)CN([C@H](C)CO)S2(=O)=O, COc1ccccc1S(=O)(=O)N1C[C@H](O)COC[C@H]2O[C@@H](CC(=O)O)CC[C@@H]21, C[C@H](O)C#Cc1cnc2c(c1)C(=O)N([C@@H](C)CO)C[C@H](C)[C@H](CN(C)CC1CCCCC1)O2, CCCNC(=O)C[C@H]1C[C@@H]2c3cc(NC(=O)CC4CC4)ccc3O[C@@H]2[C@@H](CO)O1, C[C@H]1CN([C@@H](C)CO)C(=O)c2cccc(NC(=O)c3nc4ccccc4s3)c2O[C@@H]1CN(C)C(=O)Nc1ccc(C(F)(F)F)cc1, CCCN(C)C[C@@H]1Oc2cc(-c3ccc(F)cc3)ccc2S(=O)(=O)N([C@@H](C)CO)C[C@@H]1C, Cc1noc(C)c1NC(=O)N(C)C[C@H]1Oc2ccc(NC(=O)c3ccncc3)cc2C(=O)N([C@H](C)CO)C[C@@H]1C, CCCNC(=O)C[C@@H]1C[C@H]2c3cc(NS(C)(=O)=O)ccc3O[C@H]2[C@@H](CO)O1, C[C@H]1CN([C@@H](C)CO)C(=O)CCCn2cc(nn2)CO[C@@H]1CN(C)Cc1cccc(C(F)(F)F)c1, COc1cccc(CC(=O)NNC(=O)CN(C)S(=O)(=O)c2ccc(C)cc2)c1, C[C@@H]1CN([C@@H](C)CO)C(=O)c2cc(-c3cccc(C#N)c3)cnc2O[C@H]1CN(C)Cc1cncnc1, COc1ccc(NC(=O)N(C)C[C@@H]2Oc3ccc(NC(=O)Nc4ccc(F)cc4)cc3CC(=O)N([C@@H](C)CO)C[C@@H]2C)cc1
